Laboratory results from PubChem BioAssay (EPA / NIEHS).
Calls of active or inactive are those of the source. Rule for the calls: active = hit-call score of the fitted dose curve at least 0.9, where 1 is the maximum; inactive = score below 0.9.

The compounds below were run on Cyclin D1 (CCND1), CCND1 (gene 595) (assay: LTEA_HepaRG_CCND1: Life Technologies and Expression Analysis (LTEA) Assay for Cyclin D1 (CCND1) using HepaRG (AID 2283451;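 for AC50: TaqMan qRT-PCR transcript level normalised to ACTB GAPDH and POLR2A housekeeping genes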)). Details: mRNA level, 48 h; actives raise or lower the signal.
Method: LTEA_HepaRG is a cell based, multiplexed-readout assay that uses HepaRG, a human liver cell line, with measurements taken at 48 hours after chemical dosing on a 96-well plate.LTEA_HepaRG_CCND1 is one of 102 assay component(s) measured in the LTEA HepaRG cell culture assay. It is a marker of Cell proliferation, survival, death.Data from the assay component LTEA_HepaRG_CCND1 was analyzed into 1 endpoint. This assay endpoint, LTEA_HepaRG_CCND1, was analyzed with bidirectional fitting relative to DMSO as the negative control and baseline of activity. Using a type of inducible reporter, measures of mRNA induction for gain or loss-of-signal activity can be used to understand regulation of transcription factor activity. To generalize the intended target to other relatable targets, this assay endpoint is annotated to the cell cycle intended target family, where the subfamily is Cell proliferation, survival, death.
A total of 1060 chemcials from the ToxCast library were tested in eight-point concentration-response experiments. Cell culture and cytotoxicity assays were conducted at Thermo Fisher Scientific's Custom Services facility (Madison, WI). A single lot of human HepaRG cells (Thermo Fisher Scientific, Frederick, MD) was used for the cell culture experiments. 96-well format collagen type I coated plates of human HepaRG cells were prepared using established methods. Briefly, cryopreserved HepaRG cells were thawed, plated at a density of approximately 100,000 cells/well in HepaRG Thaw, Plate, and General Purpose media (HPRG770, Thermo Fisher Scientific), and incubated for 48 hours. 0.5% DMSO was selected as vehicle control to balance the requisite need of DMSO in HepaRG cultures to maintain differentiation (for example, baseline metabolism, proportions of hepatocytes vs. cholangiocytes), while enabling further hepatic receptor pathway activation (for example, PXR and CAR) in response to chemical exposure. 48 hours after plating, the culture medium was replaced with HepaRG Serum-Free Incudtion Media. Cells were exposed to each test chemical in duplicate and maintained in CO2 incubators for another 48 hours. Chemical plates were thawed to room temperature and 200x concentrations of treatment groups were prepared. 8-point conentration-reponse curves were made with the highest exposure at 100 uM, followed by half-log dilutions, all in 0.5% DMSO. Each test plate contained variouse controls, induction positive controls (1mM phenobarbital), cytotoxicity positive controls ([…] aflatoxin B1), vehicle controls (0.5% DMSO), and total lysis controls (0.5% DMSO). Cell morphology images were taken using an Essen IncuCyte FLR automated microscope, with six 96-well plates imaged in about 24 minutes. Images were captured and exported and JPEG files. Spent culture media was transfered to black-well plates for the LDH assay, and remaining media was sorted at -80 C for later use. Cells were treated with RLT buffer and frozen until shipped for gene expression analysis. Total RNA was isolated from the cell suspension in 75 uL of Buffer RLT (Qiagen, Germantown, MD 20874) by Quintiles/Expression Analysis (Durham, NC) using a custom isolation procedure. Total RNA from each plate well was transferred to a preamplification plate. Fluidigm's 96.96 Dynamic ArrayTM (Fluidigm, Amsterdam, the Netherlands) technology was used for gene expression analyses by quantitative reverse transcription polymerase chain reaction (qRT-PCR, performed by Quintiles/Expression Analysis, Durham, NC)89. Standard TaqManTM Assays (Applied Biosystems/ThermoFisher Scientific, Foster City, CA) were used to assess the expression of 93 genes selected based on their selectivity and sensitivity to important hepatic receptors known to be modulated by environmental chemicals; importance in human hepatocyte functionality; and hepatotoxicity. […]

Row | Compound | AC50 | outcome
1 | Nc1ccc2c(c1)C(=O)c1ccccc1C2=O | 1.19 µM (active) | –
2 | Cc1ccc(C(C)C)c(O)c1 | – | inactive
3 | C=CCOC(=O)c1ccccc1C(=O)OCC=C | – | inactive
4 | CC1=C(/C=C/C(C)=C/C=C/C(C)=C/CO)C(C)(C)CCC1 | – | inactive
5 | O=C(O)Cc1ccccc1Nc1c(Cl)cccc1Cl | – | inactive
6 | COCCOC[C@H](CC1(C(=O)NC2CCC(C(=O)O)CC2)CCCC1)C(=O)Oc1ccc2c(c1)CCC2 (stereo not given in full) | 0.204 µM (active) | –
7 | CCCc1cc(=O)[nH]c(=S)[nH]1 | – | inactive
8 | CC(C)(C)c1cc(O)c(C(C)(C)C)cc1O | – | inactive
9 | Cc1ccccc1Cl | – | inactive
10 | COc1cc(C=O)ccc1O | – | inactive
11 | CC(=O)OCCOCCOCCOC(C)=O | – | inactive
12 | CC(C)c1ccc(C(=O)N=C(N)N)cc1S(C)(=O)=O | 0.493 µM (active) | –
13 | Cc1oc(-c2ccccc2)nc1CCOc1cccc2c1ccn2CCC(=O)O | 50 µM (active) | –
14 | Cc1cccc([N+](=O)[O-])c1C | – | inactive
15 | C[C@]12C=CC(=O)C=C1CC[C@@H]1[C@@H]2C(=O)C[C@@]2(C)[C@H]1CC[C@]2(O)C(=O)CO | 12.3 µM (active) | –
16 | CN1CCCC1=O | – | inactive
17 | NS(=O)(=O)c1cc2c(cc1Cl)NCNS2(=O)=O | – | inactive
18 | O=C(N[C@@H](Cc1ccccc1)[C@@H](O)C(=O)N1C[C@@H](O)[C@@H](O)C1)c1cc2cc(Cl)ccc2[nH]1 | – | inactive
19 | O=C(O)CCCCC(=O)O | – | inactive
20 | COc1ccc(C)cc1N | – | inactive

Row | Compound | AC50 | outcome
21 | Cc1ccc(C)c(C)c1 | – | inactive
22 | O=[N+]([O-])C(CO)(CO)CO | – | inactive
23 | CCCCCC(=O)O | – | inactive
24 | Cc1cc(NC(=O)C(=O)O)cc(C)c1Oc1ccc(O)c2c1CCC2 | – | inactive
25 | Cc1ccc(Cl)cc1 | – | inactive
26 | Clc1cc(Cl)c(Cl)cc1Cl | – | inactive
27 | Oc1ccc2ccccc2c1N=Nc1ccccc1 | 9.92 µM (active) | –
28 | Cc1cccc(C)c1O | – | inactive
29 | CCOC(=O)C(C)(C)Oc1ccc(Cl)cc1 | – | inactive
30 | CN1CCN(Cc2cc(-c3ccc4[nH]c(=O)oc4c3)co2)[C@@H](c2ccc(F)cc2)C1 | 82.5 µM (active) | –
31 | CCCCCCCCCCCCCO | – | inactive
32 | COc1cc(S(=O)(=O)O)c(C)cc1N=Nc1c(O)ccc2cc(S(=O)(=O)O)ccc12 | – | inactive
33 | CC(=O)Oc1ccccc1C(=O)O | – | inactive
34 | c1cc(-c2ccncc2)ccn1 | – | inactive
35 | CCOC(=O)CCC(=O)OCC | – | inactive
36 | COCCOCCOC | – | inactive
37 | CCCCN(CCCC)CCCC | – | inactive
38 | O=c1[nH]cc(F)c(=O)[nH]1 | – | inactive
39 | C[Si]1(C)O[Si](C)(C)O[Si](C)(C)O[Si](C)(C)O1 | – | inactive
40 | FC(F)(F)C(F)(F)C(F)(F)C(F)(F)C(F)(F)C(F)(F)CCI | – | inactive
